NCF1 inh = p47phox/p22phox peptide binding inhibitors, primary screen, biochemical, uHTS, NADPH oxidase regulatory subunit | Neutrophil cytosol factor 1 (Homo sapiens), P14598 | inhibition, % at 24.7 µM | fluorescence polarization, 2 h | AID 1274, 2008 | 220,000 tested, 0.53% active;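 active = inhibition above about 30%, limit read from the data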;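 also: 0% = p47phox with labelled peptide and 100% = labelled peptide alone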
Target sequence (P14598 whole entry, looked up): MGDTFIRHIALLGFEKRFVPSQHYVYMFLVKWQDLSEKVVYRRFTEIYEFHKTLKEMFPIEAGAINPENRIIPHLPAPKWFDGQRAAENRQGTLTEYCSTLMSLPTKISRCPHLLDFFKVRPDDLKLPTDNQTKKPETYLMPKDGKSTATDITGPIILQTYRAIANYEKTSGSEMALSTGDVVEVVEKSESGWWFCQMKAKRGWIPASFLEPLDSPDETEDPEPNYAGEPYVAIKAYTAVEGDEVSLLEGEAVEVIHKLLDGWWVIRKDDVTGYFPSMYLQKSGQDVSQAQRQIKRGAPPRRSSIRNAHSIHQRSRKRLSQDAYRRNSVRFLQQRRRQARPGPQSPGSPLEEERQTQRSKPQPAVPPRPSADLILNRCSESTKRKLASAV
Mcl-1 Bim block = inhibitors of Bim peptide binding to Mcl-1, primary screen, biochemical, bead-based flow cytometry, multiplex; 190,000 tested, 0.1% active; Bim peptide-Mcl-1 binding; Induced myeloid leukemia cell differentiation protein Mcl-1 (Homo sapiens), Q07820; AID 1009, 2008; inhibition, % at 10 µM; in the data active = inhibition above about 40%;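 also: 0% = no compound tracer wells and 100% = peptide blocker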
Mcl1 Noxa PPI = Mcl-1/Noxa binding inhibitors, primary screen, biochemical, TR-FRET, 1536-well; inhibition, % at 21.7 µM; Induced myeloid leukemia cell differentiation protein Mcl-1 (Homo sapiens), Q07820; TR-FRET Mcl-1/Noxa peptide binding, 2 h; 220,000 tested, 1.5% active;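 active = compounds that cut the protein-peptide binding signal by more than 50% relative to plate controls in a single-dose test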;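 also: His-tagged Mcl-1 with rhodamine Noxa BH3 peptide and terbium anti-His antibody; 0% = Mcl-1 plus Noxa peptide wells and 100% = peptide-only wells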
14-3-3 Bad PPI = inhibitors of 14-3-3 zeta/Bad binding, primary screen, biochemical, TR-FRET, bovine 14-3-3 zeta; TR-FRET 14-3-3zeta/Dy647-pBad peptide displacement, 1 h; inhibition, % at 21.7 µM; 220,000 tested, 0.71% active; AID 781, 2007;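 active = inhibition above about 70%, limit read from the data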;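 also: 0% = full 14-3-3 plus peptide FRET controls and 100% = background without 14-3-3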
Mcl1-Bid inh = Mcl-1/Bid binding inhibitors, primary screen, biochemical, TR-FRET, 1536-well; AID 1021, 2008; inhibition, % at 21.7 µM; 220,000 tested, 0.97% active; TR-FRET Mcl-1/Bid-Dy647 peptide binding;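 active = compounds that cut the binding signal by more than half at the single screening dose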;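 also: His-tagged Mcl-1 with europium anti-His antibody binding Bid BH3 peptide; 0% = Mcl-1 plus peptide wells and 100% = peptide-only wells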
The depositor's hits bear a star; x = not tested or not shown; + = active, no number; [ ] = dose if it differs, or a comment. This is a sample that favours compounds with a hit; in the whole collection about 3.1% have one here.

SMILES	NCF1 inh	Mcl-1 Bim block	Mcl1 Noxa PPI	14-3-3 Bad PPI	Mcl1-Bid inh
Cc1ccc2nc(-c3ccc(SCC(=O)Nc4nnc(C)s4)nc3)[nH]c2c1	7	-4	68*	31	70*
O=c1c2ccccc2sn1-c1ccc(S(=O)(=O)N2CCCC2)cc1	30*	-5	38	-14	-32
Brc1cccc2sc(N3CCN(c4ccccc4)CC3)nc12	-16	-1	7	87*	-21
CC(=O)Nc1cccc(-c2cn3ccccc3n2)c1	4	0	14	-5	-16
O=S(=O)(N/N=C/c1ccc(N2CCOCC2)cc1)c1ccc(Br)cc1	-7	0	15	-1	-31
Cc1ccc(OCC(=O)N/N=C/c2cccn2C)cc1	1	0	11	70*	-27
Cc1ccc(C(C(=O)NCc2ccco2)N(Cc2ccco2)C(=O)CNC(=O)c2ccco2)cc1 (stereo not drawn)	67*	-5	12	6	-31
COc1cc(C=O)ccc1OCC(=O)N1CCCC1	-11	1	-6	-14	-32
Cn1c(=O)c2c(-c3ccc(OC(F)F)cc3)cc(-c3ccccc3)nc2n(C)c1=O	-16	x	34	2	-87
COc1ccc(C(=O)Nc2ccccc2C(=O)NC(Cc2ccc(O)cc2)C(=O)NNC(=O)c2ccc(C)cc2)cc1 (stereo not drawn)	19	-1	-114	79*	57*
CC(C)CNc1nc(Oc2ccc(=O)[nH]n2)nc(N(C)C)n1	+	-3	-8	91*	-29
O=c1cc(O)c2ccc(O)cc2o1	-26	-7	-15	7	-17
COCCCN(C(=S)Nc1cccc(Cl)c1)C(C)c1ccncc1 (stereo not drawn)	-7	-2	9	-13	-66
COc1ccc(-c2cc(C(=O)NCC3CCCO3)c3ccccc3n2)cc1 (stereo not drawn)	-5	-1	10	-1	-18
O=C1c2cccc3cccc(c23)C(=O)N1c1ccc2ncccc2c1	35*	6	-13	74*	8
NC(=O)c1cc(N)ccc1N1CCCCC1	-4	-3	5	-1	-55
Cc1ccc(CSc2ncnc3onc(C)c23)cc1	3	x	0	5	-4
COc1cc(/C=C2\SC(=S)NC2=O)ccc1OS(=O)(=O)c1ccccc1	-52	-13	79*	-7	-60
Cc1ccc(OC(=O)C(C)c2cccc(C(=O)c3ccccc3)c2)cc1 (stereo not drawn)	31*	-4	12	14	-6
O=C(NC1=C(NC2CCS(=O)(=O)C2)C(=O)c2ccccc2C1=O)c1ccccc1 (stereo not drawn)	10	9	70*	-8	-50
COc1cc(/C=N/NC(=O)Cn2ccc(C(F)(F)F)n2)cc(OC)c1OC	-4	-2	14	-7	-12
CCn1c(SCC(=O)Nc2cccc(C)c2)nc2c(c1=O)SC(C)C2 (stereo not drawn)	1	0	-9	5	-30
CN(C)C(=O)C1CCC(=O)N1Cc1cccs1 (stereo not drawn)	4	1	3	88*	-29
O=C(CSc1nnc(NC(=O)c2ccc3c(c2)OCO3)s1)NCc1ccco1	-11	0	28	-3	-35
O=C(Cc1ccccc1)Nc1ccc(N2CCCC2)cc1	7	-2	82*	x	-56
SMILES	NCF1 inh	Mcl-1 Bim block	Mcl1 Noxa PPI	14-3-3 Bad PPI	Mcl1-Bid inh
Cc1ccccc1C(=O)NNC(=O)CSc1nc2ccccc2c(=O)[nH]1	-8	x	10	10	15
C/C(=N/NC(=O)c1cc(-c2cccc([N+](=O)[O-])c2)n[nH]1)c1ccc(Cl)cc1	25	4	64*	77*[fluorescence artefact?]	74*
CCOc1ccc(-c2cc(C(=O)OC)[nH]n2)cc1	-16	x	-11	-16	-3
Cc1ccccc1N1CCN(Cc2c[nH]c3ccccc23)CC1	-6	-134	5	71*	14
CCn1c(-c2cc(C3CC3)nc3ccccc23)n[nH]c1=S	9	-5	55*	32	-11
COC/C=C/C1=CC2=CC(=O)C(C)(OC(=O)c3cnc4ccccc4n3)C(=O)C2=CN1Cc1ccc(OC)cc1 (stereo not drawn)	-2	x	57*	-3	-37
COc1cc(/C=C2/SC(=S)NC2=O)ccc1OS(=O)(=O)c1ccc(C)cc1	-58	-10	98*	21	82*
C=CCn1c(SCC(=O)Nc2ccc(-c3nc4ccc(C)cc4s3)cc2)nnc1-c1ccccc1	13	-1	70*	92*[fluorescence artefact?]	66*
O=C(O)C1CCN(C(=O)c2ccccc2Cl)CC1	-3	0	-2	0	-3
CC(C)c1ccc(S(=O)(=O)N2CCN(CCC(=O)Nc3ccc(N(C)C)cc3)CC2)cc1	-8	0	72*	-3	-33
CCn1c2ccccc2c2cc(/C=N/NC(=O)c3cc(O)cc(O)c3)ccc21	-46	-2	63*	7	-13
CCN(CC)c1ccc(/C=C2\SC(=O)N(C(C)C)C2=O)o1	-287	x	4	21	37
Cc1ccc(NC(=S)N(CCCN2CCCC2)Cc2cccn2Cc2ccc(Cl)cc2)cc1Cl	35*	0	5	25	-3
COc1cc([N+](=O)[O-])ccc1N=Nc1c(N)[nH]n(-c2ccccc2)c1=O	4	0	25	-4	-49
COc1ccc(N2C(C)=CS/C2=C(/C#N)c2nnc(N3CCOCC3)n2-c2ccccc2)cc1	1	-2	25	84*	16
CCC(c1nnnn1CCc1ccccc1)N1CCN(C(=O)c2ccco2)CC1 (stereo not drawn)	-11	0	25	75*	19
CC(C)=CCN1CCN(Cc2cnc(C)s2)CC1CCO (stereo not drawn)	-9	5	-1	-3	-19
O=C(Nc1cc(C(F)(F)F)ccc1N1CCOCC1)c1ccc2ccccc2n1	-4	-6	68*	8	-21
N#CC(C#N)=C1NC2(CCCC2)Cc2ccccc21	3	-3	19	-12	-21
Cc1c(Cl)cccc1NS(=O)(=O)c1ccc2c(c1)C1C=CCC1C(c1ccc(C(=O)O)cc1)N2 (stereo not drawn)	6	2	103*	91*	100*
Cc1nn(-c2ccc(C(=O)O)cc2)c(C)c1Cl	-2	4	0	1	-18
Cc1ccccc1NS(=O)(=O)c1ccc(C)c(C(N)=O)c1	-14	-1	-5	11	-16
COc1ccc(Cl)cc1NC(=O)CN(C1CCCCC1)S(C)(=O)=O	18	-1	68*	1	33
COc1ccc(NC(=O)COC(=O)CCCc2c[nH]c3ccccc23)cc1	-6	-1	-3	-14	-61
Cc1ccc(OS(=O)(=O)c2cn(C)c(=O)n(C)c2=O)cc1C	-12	0	-7	-3	-37
CCOc1c(Cl)cc(Cl)cc1CNCCNCCO	-47	-2	30	72*	8
Cc1nn(Cc2ccccc2)c(C)c1NC(=O)CSc1nc(-c2ccccc2)nc2c1cnn2-c1ccccc1	32*	0	28	30	80*
